Screening results: PubChem BioAssay, National Center for Advancing Translational Sciences (NCATS)
The sample as a whole holds a higher share of hits than the screen did.
RECQ1 inh: blocks DNA unwinding by human RECQ1; P46063; AID 2549; actives 0.54% (n = 240,000); RECQ1 DNA unwinding, red fluorescence kinetic read; Potency, µM (highest dose often 57.3 µM), for inactives: at the highest dose activity, negative = inhibition, usual class: inhibitors;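 note: plate controls were vehicle for no effect and no enzyme for full effect; nearly all actives have a fitted effect of over 30% in size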
Target sequence (P46063 whole entry, looked up): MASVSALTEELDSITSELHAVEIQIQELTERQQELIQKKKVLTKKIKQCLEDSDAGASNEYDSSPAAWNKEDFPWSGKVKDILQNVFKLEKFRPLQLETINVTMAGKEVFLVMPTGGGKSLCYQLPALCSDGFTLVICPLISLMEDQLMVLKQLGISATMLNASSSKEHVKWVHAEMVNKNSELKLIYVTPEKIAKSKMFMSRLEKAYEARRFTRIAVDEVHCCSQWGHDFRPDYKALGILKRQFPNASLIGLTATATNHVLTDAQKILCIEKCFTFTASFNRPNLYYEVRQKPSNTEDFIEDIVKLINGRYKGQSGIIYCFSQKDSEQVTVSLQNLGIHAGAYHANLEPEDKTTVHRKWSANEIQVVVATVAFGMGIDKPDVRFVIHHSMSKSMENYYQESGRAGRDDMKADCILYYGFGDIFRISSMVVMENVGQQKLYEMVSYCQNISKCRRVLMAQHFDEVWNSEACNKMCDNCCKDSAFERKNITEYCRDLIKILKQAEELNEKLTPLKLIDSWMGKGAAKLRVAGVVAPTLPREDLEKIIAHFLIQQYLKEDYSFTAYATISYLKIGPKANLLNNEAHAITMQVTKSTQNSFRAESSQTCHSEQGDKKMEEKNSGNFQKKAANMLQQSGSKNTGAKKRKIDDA
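RECQ1T1 50 nM; forked duplex (20 bp + 30-nt ss tails) 200 nM, ATP 2 mM final; pH 8.0, 2 mM MgCl2, 2.5 ug/ml poly(dI-dC); 15 min compound preincubation; discontinuous kinetic read over 2 h at RT.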
JMJD2E inh: blocks human JMJD2E demethylase activity. B2RXH2. JMJD2E catalytic domain, FDH-coupled NADH fluorescence (FDH is formaldehyde dehydrogenase). Potency, µM (doses to about 57.1 µM), inactives show at the top dose activity change, negative = inhibition, hits mostly inhibitors. actives 1.6% (n = 230,000). AID 2147; active = well fitted inhibition curve with a large enough effect, not every such curve was filed as active; inconclusive = small, poorly fitted or top-dose-only effect, or another doubt; inactive = no such curve, though single readings can be large or run the other way;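 note: 0% = wells with enzyme and -100% = buffer wells without enzyme; nearly all actives have a fitted effect of over 50% in size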
TDP1 block: inhibitors of human tyrosyl-DNA phosphodiesterase TDP1. recombinant TDP1, AlphaScreen DNA substrate cleavage. Potency, µM (doses to about 130 µM), for inactives: at the top dose activity change, negative = inhibition, hits mostly inhibitors. actives 0.28% (n = 350,000). AID 485290; note: nearly all actives have a fitted effect of over 40% in size
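Recombinant human Tdp1 (E. coli-expressed, 1 nM final) preincubated with compounds 15 min at room temperature, then 5'-biotin/3'-phosphotyrosine-FITC DNA substrate (15 nM final) added for 5 min. AlphaScreen beads (10 ug/ml final) added 10 min; cleavage lowers signal.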
BLM inh: blocks DNA unwinding by human BLM helicase; actives 0.2% (n = 350,000); P54132; Potency, µM (titrated, usually from 56.1 µM), for inactives: at the highest dose activity change, negative = inhibition, hits mostly inhibitors; recombinant BLM DNA unwinding, fluorescence dequenching;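 note: plate controls were vehicle for no effect and no enzyme for full effect; nearly all actives have a fitted effect of over 35% in size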
APE1 inh-1: inhibitors of human APE1 endonuclease. recombinant APE1, TAMRA/BHQ-2 abasic DNA cleavage fluorescence. actives 0.35% (n = 350,000). AID 2517. Potency, µM (titrated, usually from 65.8 µM), inactives show at the highest dose activity change, negative = inhibition, most hits filed as inhibitors;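 note: plate controls were vehicle for no effect and reference inhibitor for full effect; nearly all actives have a fitted effect of over 55% in size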
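APE1 at 0.75 nM final was preincubated with compound 15 min at room temperature, then 50 nM double-stranded THF abasic-site substrate (5'-TAMRA/3'-BHQ-2) was added. Fluorescence (ex 525/em 598 nm) was read kinetically; third-minus-first read gave activity.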
KAT2A inh: blocks human GCN5L2 histone acetyltransferase; Q92830; GCN5L2 HAT assay, ThioGlo1 CoA-SH fluorescence; Potency, µM (series often up to 58.9 µM), without a hit: at the highest dose activity change, negative = inhibition, usual class: inhibitors; actives 0.21% (n = 390,000)
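Preincubate 20nM GCN5L2 with compound 15 min, RT → add 50uM ThioGlo1 + 75uM H3(1-25) + 70uM acetyl-CoA → read fluorescence 0 and 20 min. Primary qHTS; fluorescent artifacts likely.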
DNA dye displace: displaces fluorescent dye from DNA, flagging APE1 artifacts | shares compounds with APE1 inh-1 | DNA fluorescent dye displacement counterscreen, fluorescence | Potency, µM (series often up to 28.5 µM), without a hit: top-dose activity change, negative = inhibition, actives largely listed as inhibitors | actives 7% (n = 480);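 note: loss of thiazole orange fluorescence as the dye is displaced from duplex DNA; 0% = ThO with dsDNA and no compound and -100% = ThO without dsDNA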
EndoIV counter: blocks E. coli endonuclease IV DNA cleavage; shares compounds with APE1 inh-1; E. coli Endo IV, fluorogenic AP-site DNA cleavage; Potency, µM (top dose mostly 27.1 µM), without a hit: at the top dose activity change, negative = inhibition, hits mostly inhibitors; actives 4% (n = 560); AID 2565;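 note: plate controls were uninhibited enzyme wells for no effect and no enzyme buffer wells for full effect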
APE1 inh-2: APE1 (human) endonuclease inhibition, confirmation. shares compounds with APE1 inh-1. purified APE1, fluorogenic abasic-site DNA cleavage. Potency, µM (titrated, usually from 57.1 µM), for inactives: top-dose activity change, negative = inhibition, actives largely listed as inhibitors. actives 44% (n = 750). AID 2572; note: nearly all actives have a fitted effect of over 30% in size
APE1 FP: compounds that displace a DNA probe from human APE1; shares compounds with APE1 inh-1; APE1 binding to TAMRA-labelled double-stranded DNA, fluorescence polarization displacement; Potency, µM (top dose mostly 28.5 µM), for inactives: at the highest dose activity, negative = inhibition, most hits filed as inhibitors; actives 7% (n = 480); AID 2573
* marks the source's active call; other numbers are inactive results; [ ] = dose if it differs, or a comment. Unless noted, calls come from the whole dose curve; as a rule, active = well fitted curve in the direction sought with a large enough effect; inconclusive = small, poorly fitted or top-dose-only effect, or another doubt; inactive = no such curve, though single readings can be large; an effect the other way counts as inactive or inconclusive. Unless noted, % is set by controls: 0 for no effect and ±100 for the full control effect; potency is the fitted concentration of half-maximal effect.

For O=C(C[n+]1ccc(C(=O)N/N=C/c2ccc(OCc3ccccc3)cc2)cc1)c1ccccc1 the results were RECQ1 inh -12%, JMJD2E inh 28µM*, TDP1 block 11%, BLM inh 35µM*, APE1 inh-1 inconclusive and KAT2A inh 0%.
For Cc1cc(C)n(CC(=O)N/N=C/c2cc([N+](=O)[O-])ccc2O)n1 the results were RECQ1 inh 2%, JMJD2E inh 5%, TDP1 block 1%, BLM inh -10%, APE1 inh-1 inconclusive and KAT2A inh -4%.
Screening COc1cc(Cl)c(C)cc1NC(=O)C(OC(=O)CNC(=O)c1ccccc1)c1ccccc1 (stereo unspecified) returned TDP1 block -2%.
Screening COc1ccc2cc3cc(C(=O)NCc4cccs4)oc3nc2c1 returned RECQ1 inh -7%, JMJD2E inh inconclusive, TDP1 block 32µM*, BLM inh -23%, APE1 inh-1 1%, KAT2A inh -13% and APE1 inh-2 -12%.
Screening Cc1ccc2c(c1)C1C=CCC1C(C(=O)O)N2 (stereo unspecified) returned RECQ1 inh 8.9µM*, JMJD2E inh inconclusive, BLM inh 14µM*, APE1 inh-1 16µM*, KAT2A inh 25µM*, DNA dye displace inconclusive, EndoIV counter 0%, APE1 inh-2 14µM* and APE1 FP -26%.
Screening CN(C)C(=O)Nc1ccc(Cl)c(Cl)c1 returned RECQ1 inh inactive, JMJD2E inh 0%, TDP1 block 6%[56.1 µM], BLM inh 3%, APE1 inh-1 inconclusive, KAT2A inh -20%, DNA dye displace -3%[57.1 µM], EndoIV counter 20%[57.1 µM], APE1 inh-2 32µM* and APE1 FP 10%[57.1 µM].
Screening [O][C@H]1[C@@H](O)[C@@H](CO)O[C@@H](O[C@@H]2[C@@H]3OC[C@H]2O[C@H](O[C@@H]2[C@@H](O)[C@H](C[C@@H]4[C@@H]5OC[C@H]4O[CH][C@@H]5O)O[C@H](CO)[C@@H]2OS(=O)(=O)O)[C@@H]3OS(=O)(=O)O)[C@@H]1O returned RECQ1 inh 4µM*, TDP1 block 0%, BLM inh inconclusive, APE1 inh-1 10µM*, KAT2A inh 18%, DNA dye displace -12%[57.1 µM], EndoIV counter 13%[57.1 µM], APE1 inh-2 7.1µM* and APE1 FP -29%[57.1 µM].
Cc1cc(N)n(-c2ccc(Oc3ccccc3)c(S(=O)(=O)O)c2)n1 was read as RECQ1 inh 3%, JMJD2E inh 0%, TDP1 block 0%, BLM inh 3%, APE1 inh-1 35µM*, KAT2A inh -10%, DNA dye displace -4%, EndoIV counter 2%, APE1 inh-2 inconclusive and APE1 FP 12%.
Screening C/C(=N\NC(=O)c1ccc2nc[nH]c2c1)c1ccc([N+](=O)[O-])cc1 returned RECQ1 inh -5%, JMJD2E inh 39%, TDP1 block 79µM*, BLM inh 5%, APE1 inh-1 3%, KAT2A inh -5% and APE1 inh-2 -22%.
`CCCCC[n+]1ccn(C2=C([O-])c3ccccc3C(=O)/C2=N\S(=O)(=O)c2ccccc2)c1` gave RECQ1 inh inactive, JMJD2E inh -15%, TDP1 block 4%, BLM inh -8%, APE1 inh-1 16% and KAT2A inh -2%.
Screening C[C@H]1Cc2c(COc3ccccc3)nc3c(c2CO1)CN(C(=O)C1CC1)CC3 returned RECQ1 inh -8%[11.5 µM], JMJD2E inh 3%[11.4 µM], TDP1 block 6%[21 µM], BLM inh -4%[12.4 µM] and APE1 inh-1 -1%[12.4 µM].
Screening O=C(CSc1nc(-c2ccccc2)nc2ccc(F)cc12)Nc1cccc(C(=O)O)c1 returned RECQ1 inh -4%, JMJD2E inh -6%, TDP1 block 79µM*, BLM inh -10%, APE1 inh-1 2%, KAT2A inh 18% and APE1 inh-2 -31%.
For O=C(Cc1csc(N2CCOCC2)n1)N/N=C/c1ccc(O)c(O)c1O the results were RECQ1 inh inconclusive, JMJD2E inh 8.9µM*, TDP1 block inconclusive, BLM inh -12%, APE1 inh-1 2.2µM*, KAT2A inh -14%, DNA dye displace inconclusive, EndoIV counter 92%, APE1 inh-2 inconclusive and APE1 FP 4%.
CN1CCc2cc3c(c4c2[C@H]1[C@H](O)c1ccccc1-4)OCO3 was read as RECQ1 inh 81%, JMJD2E inh 18µM*, TDP1 block 8%, BLM inh 83%, APE1 inh-1 inconclusive, KAT2A inh -1%, DNA dye displace 4.5µM*, EndoIV counter 8.9µM*, APE1 inh-2 11µM* and APE1 FP 13µM*.
O=C(O)c1cccc(Cn2c(Cl)c(/C=N/Nc3ccccc3)sc2=O)c1 was read as RECQ1 inh 32µM*, JMJD2E inh -24%, TDP1 block 6%, BLM inh inconclusive, APE1 inh-1 18% and KAT2A inh inconclusive.
Screening COc1cc(/C=C2\SC(=S)N(NC(=O)c3ccccc3OC)C2=O)ccc1O returned BLM inh inconclusive, APE1 inh-1 -16% and KAT2A inh -15%.
CCOc1cc(/C=C2\SC(=S)N(C(C(=O)O)c3ccccc3)C2=O)ccc1O (stereo unspecified) was read as RECQ1 inh 7%, JMJD2E inh 1%, TDP1 block -3%, BLM inh inconclusive, APE1 inh-1 12% and KAT2A inh -15%.
Screening O=C(Nc1ccc(Br)cc1)c1cnn2c1NC(=C1CC1)C=C2C(F)F returned APE1 inh-1 16%.
`O=c1[nH]c(Cc2ccccc2)nc2scc(-c3ccccc3)c12` gave RECQ1 inh -10%, JMJD2E inh 5%, TDP1 block -3%, BLM inh -2%, APE1 inh-1 inconclusive, KAT2A inh -1%, DNA dye displace -3%, EndoIV counter 3%, APE1 inh-2 -6%[24.4 µM] and APE1 FP 0%.
Screening COc1ccc2c(C(=O)CN3CCSCC3)c[nH]c2c1 returned RECQ1 inh -1%, JMJD2E inh inconclusive, TDP1 block 4%, BLM inh 2%, APE1 inh-1 5% and KAT2A inh -1%.
